Test results reported in the supplement of paper PMC6555819.

Tests used:
Test in all cases: PBM binding z-score (relative to random genomic background probes); higher = stronger binding; sequences stand for … in GC…GCGATTGACAGCGTAGAATGAAGG
[1] = tested on: FXR:RXRa (NR concentration 270 nM, RXRa partner concentration 90 nM)
Summary of the method: (§1)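 Ligand-free nuclear receptor dimers were applied to custom Agilent 4×180K protein-binding microarrays whose double-stranded probes carried direct-repeat seeds, single-nucleotide variants, half-site ablations and random human genomic background sequences in 34-nt variable regions. Incubation lasted 1 h. Binding z-scores were computed against the random background probes from regression-normalized fluorescence.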

[2] = tested on: LXRa:RXRa (NR concentration 270 nM, RXRa partner concentration 90 nM)
Summary of the method: as §1

[3] = tested on: LXRa homodimer (NR concentration 270 nM)
Summary of the method: as §1

[4] = tested on: LXRb:RXRa (NR concentration 270 nM, RXRa partner concentration 90 nM)
Summary of the method: as §1

[5] = tested on: LXRb homodimer (NR concentration 270 nM)
Summary of the method: as §1

[6] = tested on: PPARa:RXRa (NR concentration 270 nM, RXRa partner concentration 90 nM)
Summary of the method: as §1

[7] = tested on: PPARg:RXRa (NR concentration 180 nM, RXRa partner concentration 90 nM)
Summary of the method: as §1

[8] = tested on: PPARg:RXRa 270nM:90nM, anti-RXR (NR concentration 270 nM, RXRa partner concentration 90 nM)
Summary of the method: as §1

[9] = tested on: PPARg:RXRa 30nM:10nM, anti-RXR (NR concentration 30 nM, RXRa partner concentration 10 nM)
Summary of the method: as §1

[10] = tested on: PPARg:RXRa 90nM:30nM, anti-RXR (NR concentration 90 nM, RXRa partner concentration 30 nM)
Summary of the method: as §1

[11] = tested on: PPARg:RXRa DBDmut IVT, anti-RXR (DBD mutation: RXRa K156A/R161A, NR concentration 270 nM, RXRa partner concentration 90 nM)
Summary of the method: as §1

[12] = tested on: PPARg:RXRa IVT, anti-PPARg (NR concentration 270 nM, RXRa partner concentration 90 nM)
Summary of the method: as §1

[13] = tested on: PPARg DBDmut:RXRa IVT, anti-PPARg (DBD mutation: PPARg1 K132A/R137A, NR concentration 270 nM, RXRa partner concentration 90 nM)
Summary of the method: as §1

[14] = tested on: PPARg DBDmut IVT, anti-PPARg (DBD mutation: PPARg1 K132A/R137A, NR concentration 270 nM)
Summary of the method: as §1

[15] = tested on: PPARg homodimer (NR concentration 180 nM)
Summary of the method: as §1

[16] = tested on: PXR:RXRa (NR concentration 270 nM, RXRa partner concentration 90 nM)
Summary of the method: as §1

[17] = tested on: PXR homodimer (NR concentration 270 nM)
Summary of the method: as §1

[18] = tested on: RARa:RXR (NR concentration 270 nM, RXRa partner concentration 90 nM)
Summary of the method: as §1

[19] = tested on: RARa homodimer (NR concentration 270 nM)
Summary of the method: as §1

[20] = tested on: RARb:RXRa (NR concentration 270 nM, RXRa partner concentration 90 nM)
Summary of the method: as §1

Sequence	PBM binding z-score [1]	PBM binding z-score [2]	PBM binding z-score [3]	PBM binding z-score [4]	PBM binding z-score [5]	PBM binding z-score [6]	PBM binding z-score [7]	PBM binding z-score [8]	PBM binding z-score [9]	PBM binding z-score [10]	PBM binding z-score [11]	PBM binding z-score [12]	PBM binding z-score [13]	PBM binding z-score [14]	PBM binding z-score [15]	PBM binding z-score [16]	PBM binding z-score [17]	PBM binding z-score [18]	PBM binding z-score [19]	PBM binding z-score [20]
ATCTCTTGGTAAAGTTCAGTGAAAGATCGATAGA	1.08	2.09	1.65	1.6	1.5	1.69	1.54	3.02	1.39	2.65	0.216	0.63	1.4	1.94	1.76	2.41	2.31	1.63	1.65	2.82
GATACAGGGTCAAGGCCAGTGTACGCGTATTGAT	6.59	4.26	-0.145	3.52	-0.211	5.6	5.69	5.76	2.44	4.1	2.53	3.95	0.493	-0.124	2.17	3.97	0.209	4.47	0.237	4.41
CAAACTAGGTCACGAAAGGTTAAAGTCGAATGAC	5.89	7.18	3.46	5.5	0.758	6.04	9.67	7.92	5.98	8.04	8.39	9.07	2.59	1.97	3.32	5.8	0.579	5.4	1.18	5.01
CCTAGCAGGGCAATCTGGGTCACTCAAGGCTTGA	0.679	2.4	-0.398	0.85	-0.611	2.99	2.72	2.62	0.319	1.75	4.48	5.72	-0.465	-0.641	0.648	1.65	-0.451	1.89	-0.799	2.06
ACTAGCAGACCAAGTTTGGGTCACTCAAACAAAG	-0.0358	-0.0494	-0.696	0.808	-0.744	1.32	-0.0128	0.182	-0.186	0.531	-0.311	0.415	-0.191	-0.505	-0.222	0.6	-0.393	1.12	-0.119	0.992
GCTGCTGGGTCAACTGATGGTCAGCTAAAGCTCG	3.55	2.07	-0.346	1.83	-0.326	3.89	2.34	2.93	0.519	1.99	3.67	3.45	0.524	-0.337	1.55	1.94	-0.46	2.61	-0.59	3.98
CAGCCTAGGTCAGGGCCACTATAGGAGGAACGTT	1.85	1.24	-0.48	0.816	-0.559	2.18	1.36	1.27	-0.111	0.592	1.2	1.84	-0.722	-1.19	0.834	0.356	-0.684	0.936	-0.384	3.44
CCTCGGAGGACAGAAGGTCAGACCTGTCCGCTTT	1.44	1.56	0.0539	1.3	-0.489	1.9	0.19	0.86	-0.764	0.0778	0.156	0.0592	-1.1	-2.09	1.39	1.69	-0.272	2.2	-0.193	3.22
CTACCAAGGTGAACAAGGTCGTTGAATACTATTC	1.52	1.23	0.0934	1.87	-0.659	2.68	1.19	1.39	0.333	0.702	2.52	2.79	0.336	0.338	0.802	2.75	2.05	2.46	0.109	2.03
CCTAGCAGGCCAGAGTCACTCAAGCATTTCGCTT	-0.525	-0.329	-0.444	-0.519	-1.47	-0.299	-0.117	-0.25	-0.904	-0.753	0.697	-0.158	-1.34	-1.29	0.134	-0.712	-0.709	-0.507	-0.47	-0.0457
TTAGCAAGGTGAAGGTCGTTGATCCCTCTGTAGA	1.98	1.6	-0.45	0.97	-0.841	2.38	1.94	3.32	1.18	2.64	0.732	2.79	-0.57	-0.963	0.358	1.19	-0.023	1.51	-0.525	2.03
TTTTGTAGATCAACAGGAGGTTAAGAAAGATCGA	0.519	1.38	0.44	1.16	0.116	1.7	0.596	1.25	1.03	1.29	1.26	1.98	1.18	1.43	0.903	0.932	0.512	1.34	1.05	0.73
TCATATAGGTAAATGTTAGGTGAAAGTCCGATCT	1.64	1.44	0.543	1.22	0.304	1.64	1.04	2.53	4.07	3.22	4.12	2.63	1.47	1.82	1.66	0.918	0.8	1.63	1.9	0.728
TCTATTAGTTGGAGGGCAACCGACGAGTCCGTTT	0.6	1.06	0.645	0.855	0.753	0.93	-0.158	1.88	3.25	2.33	1.97	0.996	0.0745	-0.289	1.04	1.08	1.11	0.737	0.176	1.35
